Among all 52,000 compounds or so, about 4,300 (8.3%) were called active. The sample holds actives, similar compounds and a random draw of the others, so the mix is not that of the screen. Cut-off read from the data, not from the text of the source: active = survival mostly below about 52% (no sharp cut-off); inactive = mostly above about 56%.
System: DeltatarO mutant
Assay: growth inhibition of S. aureus wild type versus tarO mutant, primary screen, teichoic acid synthesis inhibitors, RN4220, OD600 (AID 463173)
Conditions: OD600, 18 h, hits give low values, screened at 18.75 µg/mL (by protocol)

Compound	survival
Cc1cccc(NC(=O)CSc2nc3c([nH]c4ccccc43)c(=O)n2C)c1C	80% (inactive)
O=C(Cc1ccc(Cl)cc1)Nc1nnc2n1CCS2	77% (inactive)
Cc1cc(C)cc(OCCSc2nc(-c3cccs3)nc3cc(=O)[nH]n23)c1	67% (inactive)
COc1ccc(NC(=O)C2CCN(S(=O)(=O)c3ccc4[nH]c5c(c4c3)CCCCC5)CC2)cc1	113% (inactive)
CC1=C(C(=O)Nc2cccc(C(F)(F)F)c2)C2(CCCCCC2)OC1=O	32% (active)
CC(C)CCn1nnnc1CN1CCN(Cc2ccc3c(c2)OCO3)CC1	69% (inactive)
O=C(Nc1ccc(Br)cc1)Nc1nc2c(s1)CCCCCC2	83% (inactive)
Cc1ccc(O)c(-c2ccnc3cc(-c4ccc(Cl)cc4)nn23)c1	86% (inactive)
Cc1ccc(-c2cc(C(=O)NCc3cnn(C)c3)c3cc(Br)ccc3n2)cc1	51% (inactive)
CC(=O)c1ccc(NC(=O)C2CCC(CNS(=O)(=O)c3ccc(Br)s3)CC2)cc1 (stereo not drawn)	69% (inactive)
N#C/C(=C\c1ccc(Cl)cc1Cl)c1nc(-c2cccc(Cl)c2)cs1	79% (inactive)
C/C(=N\NC(=O)CNc1ccccc1)c1ccccc1	85% (inactive)
CCC(CC)c1nn2c(=O)cc(COc3ccc(NC(=O)c4cccc(Cl)c4)cc3)nc2s1	79% (inactive)
CCOC(=O)c1c(C)sc(-c2c(-c3cc(C)ccc3C)[nH]c3c2c(=O)n(C)c(=O)n3C)c1O	105% (inactive)
CCc1nc2ccccc2n1CCO	77% (inactive)
O=C(NCc1ccco1)Nc1ccccc1	94% (inactive)
CC(C)(C)c1ccc(OCCn2cc(C(=O)c3ccco3)c3ccccc32)cc1	35% (active)
COc1ccc(NC(=O)CSc2c3c(nc4ccccc24)CCC3)c(OC)c1	110% (inactive)
Cc1ccc(-n2c(=O)c3c(cnn3C)n(CC(=O)Nc3c(C)cccc3C)c2=O)cc1	85% (inactive)
CCc1ccc(-n2c(=O)c3ccc(C(=O)NCCc4ccccc4)cc3n(CC(N)=O)c2=O)cc1	86% (inactive)
COc1cc(OC)c(NC(=O)C(C)n2nc(-c3ccc(C)cc3)c3c(c2=O)CCCC3)cc1Cl (stereo not drawn)	39% (active)

Compound	survival
CCn1c(=O)cc(SCC(=O)NCCc2cc(OC)ccc2OC)c2ccccc21	61% (inactive)
CCN(C(=O)c1cc2c(s1)-c1c(C)cccc1OC2)c1ccccc1F	97% (inactive)
COc1ccc(-c2noc(CN(C(=O)COc3cc(C)c(Br)c(C)c3)C(C)C)n2)cc1	31% (active)
COc1ccccc1C(=O)N1CCN(Cc2cc(=O)oc3cc(C)ccc23)CC1	38% (active)
CCOC(=O)c1ccc(NC(=O)c2sc3ccccc3c2Cl)cc1	67% (inactive)
Cc1ccc2cccc(NC(=O)c3ccc(-c4cc(Cl)ccc4Cl)o3)c2n1	71% (inactive)
COc1ccc(NC(=O)c2cc(S(=O)(=O)N3CCCC(C)C3)cn2C)c(OC)c1 (stereo not drawn)	87% (inactive)
COc1ccc(C(=O)NCC(c2cccnc2)N2CCc3ccccc3C2)cc1 (stereo not drawn)	77% (inactive)
CCN(CCCNC(=O)c1cc2c(=O)n(CC)c3ccccc3c2s1)c1ccccc1	47% (active)
O=C(NCc1ccc(Cl)cc1)c1cc(S(=O)(=O)N2CCCCC2)c[nH]1	103% (inactive)
Cc1ccc2oc(-c3cc(NC(=O)Cc4ccccc4)ccc3Cl)nc2c1	52% (active)
Cc1ccccc1NC(=O)c1ccccc1NC(=O)c1ccccc1Cl	72% (inactive)
Cc1ccc(-c2nc3ncccn3c2Nc2ccc3c(c2)OCCO3)cc1	79% (inactive)
CCc1c(C)nc2nncn2c1Nc1ccc(Cl)cc1	91% (inactive)
CCN1CCSc2ccc(C(=O)NCc3cccc(Br)c3)cc21	46% (active)
CCc1ccc(NC(=O)Cn2nnc(C(=O)NCCc3ccccc3)c2N)cc1	99% (inactive)
Cc1ccc(CN(Cc2cccn2-c2nnc(N3CCCC3=O)s2)C(=O)Nc2cc(C)cc(C)c2)cc1	123% (inactive)
Cc1ccccc1NC(=O)CSc1nc2c(c(=O)n(C)c(=O)n2C)n1Cc1ccccc1F	56% (inactive)
CCOc1ccc(Nc2nc3c(S(=O)(=O)c4ccc(CC)cc4)nnn3c3ccc(Cl)cc23)cc1	104% (inactive)
Cc1ccc(-c2n[nH]c3c2C(c2cccc(O)c2)N(c2ccc(C(=O)O)cc2)C3=O)cc1 (stereo not drawn)	86% (inactive)
CC(C)c1nnc(NC(=O)c2nc(S(=O)(=O)Cc3ccccc3)ncc2Cl)s1	46% (inactive)

Compound	survival
O=C(CN1c2ccc(Br)cc2-c2ccccc2S1(=O)=O)N1CCCCC1	91% (inactive)
COc1ccccc1CNC(=O)c1cc(S(=O)(=O)N2CCCC(C)C2)cn1C (stereo not drawn)	93% (inactive)
CCOc1ccc(N2CC(NC(=O)C3CCCCC3)CC2=O)cc1 (stereo not drawn)	75% (inactive)
COc1cc(C2c3c(-c4ccccc4O)n[nH]c3C(=O)N2CCO)ccc1OCc1ccccc1 (stereo not drawn)	77% (inactive)
COCc1cc(C)nc2sc3c(c12)NC(c1ccc(O)cc1)N(c1ccc(OC)cc1)C3=O (stereo not drawn)	76% (inactive)
Cc1cccc(CN2C(=O)c3ccccc3S(=O)(=O)c3ccc(C(=O)NC4CCCCC4)cc32)c1	79% (inactive)
CCOC(=O)c1c(NC(=O)c2cc(-c3cccc(OC)c3)on2)sc2c1CCCC2	46% (active)
COc1cccc(Cn2nnc3c(=O)[nH]c(C4CCCN(C(=O)c5ccccc5Cl)C4)nc32)c1 (stereo not drawn)	80% (inactive)
CCc1ccc(C(=O)COC(=O)C(Cc2c[nH]c3ccccc23)NC(=O)c2ccc(Br)cc2)cc1 (stereo not drawn)	142% (inactive)
COc1ccc(NC(=O)c2ccco2)cc1NC(=O)c1ccc(C)c(C)c1	49% (active)
Cc1csc2nc(COc3ccc(NC(=O)C(C)C)cc3)cc(=O)n12	98% (inactive)
CCOC(=O)C1CCN(C(=O)Cn2ncc3c([nH]c4ccc(C)cc43)c2=O)CC1	72% (inactive)
CCCCCOC(=O)CSc1nc2sc3c(c2c(=O)n1Cc1ccccc1)CC(C)(C)OC3	41% (active)
COc1ccc(NC(=O)CSc2nc3ccccc3n2CC(=O)NCc2ccc(F)cc2)cc1	-5% (active)
CCCCCn1c(C(C)NC(=O)c2ccccc2)nc2ccccc21 (stereo not drawn)	81% (inactive)
CCc1nnc(NC(=O)c2ccc(S(=O)(=O)N3CCc4ccccc4C3)cc2)s1	83% (inactive)
Fc1ccccc1Nc1c2c(nc3ccccc13)CCC2	95% (inactive)
Cc1ccc(NC(=O)/C(C#N)=C/c2ccc(-c3ccc(Cl)c(C(=O)O)c3)o2)cc1C	70% (inactive)
Cc1ccc2c(=O)cc(C(=O)Nc3cccc(Cl)c3C)oc2c1C	54% (inactive)
COc1ccc(-c2ccc(=O)n(CC(=O)NCCc3ccccc3)n2)cc1	70% (inactive)
COCCCN1C(=O)c2[nH]nc(-c3ccccc3O)c2C1c1ccc(OC)cc1 (stereo not drawn)	53% (inactive)
